The text below walks through data of ChEMBL document CHEMBL1961873, “Compounds: GSK PKIS; Assays: Nanosyn kinase panel” (2012).

Test [1] addresses Mitogen-activated protein kinase kinase kinase kinase 4 (Homo sapiens) (UniProt O95819). The note with it: at 1 µM.
Test [2] has as its target Dual specificity mitogen-activated protein kinase kinase 1 (Homo sapiens) (UniProt Q02750). The following applies: at 0.1 µM.
Test [3] shares this target. The note with it: at 1 µM.
Test [4] addresses Misshapen-like kinase 1 (Homo sapiens) (UniProt Q8N4C8). The following applies: at 0.1 µM.
Test [5] shares this target. The following applies: at 1 µM.
Test [6] has as its target T1, Serine/threonine-protein kinase 4 (Homo sapiens) (UniProt Q13043).
T1 sequence (whole entry): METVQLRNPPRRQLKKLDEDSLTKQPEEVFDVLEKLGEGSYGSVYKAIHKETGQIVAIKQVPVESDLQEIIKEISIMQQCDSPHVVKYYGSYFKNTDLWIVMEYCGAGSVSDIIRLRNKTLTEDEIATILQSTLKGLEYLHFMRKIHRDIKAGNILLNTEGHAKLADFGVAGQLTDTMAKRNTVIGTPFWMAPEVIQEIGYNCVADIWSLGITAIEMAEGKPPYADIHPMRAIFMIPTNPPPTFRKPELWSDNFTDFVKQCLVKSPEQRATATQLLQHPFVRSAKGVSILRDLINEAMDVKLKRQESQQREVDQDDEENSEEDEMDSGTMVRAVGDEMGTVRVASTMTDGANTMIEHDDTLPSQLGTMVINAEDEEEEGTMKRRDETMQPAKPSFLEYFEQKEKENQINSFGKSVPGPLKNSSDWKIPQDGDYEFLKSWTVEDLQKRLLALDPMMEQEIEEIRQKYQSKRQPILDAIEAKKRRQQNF
The following applies: at 0.1 µM.

Test [7] has as its target T1, Serine/threonine-protein kinase 4 (Homo sapiens). The note with it: at 1 µM.
The target in test [8] is Serine/threonine-protein kinase 26 (Homo sapiens) (UniProt Q9P289). The following applies: at 0.1 µM.
Sequence of Serine/threonine-protein kinase 26 (Homo sapiens) (Q9P289 2-416 limits assumed): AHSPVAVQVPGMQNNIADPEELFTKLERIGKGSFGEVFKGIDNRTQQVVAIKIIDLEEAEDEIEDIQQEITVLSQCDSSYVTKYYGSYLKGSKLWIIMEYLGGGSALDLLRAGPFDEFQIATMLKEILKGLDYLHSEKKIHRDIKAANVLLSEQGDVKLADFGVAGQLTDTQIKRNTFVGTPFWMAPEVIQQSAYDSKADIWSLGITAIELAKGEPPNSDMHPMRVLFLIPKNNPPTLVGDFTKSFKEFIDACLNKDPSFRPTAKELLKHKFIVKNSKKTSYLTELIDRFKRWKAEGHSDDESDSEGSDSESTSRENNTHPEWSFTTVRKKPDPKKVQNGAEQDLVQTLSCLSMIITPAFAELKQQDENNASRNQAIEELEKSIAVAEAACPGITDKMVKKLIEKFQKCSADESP
Test [9] deals with T2, Serine/threonine-protein kinase 3 (Homo sapiens) (UniProt Q13188).
T2 sequence (whole entry): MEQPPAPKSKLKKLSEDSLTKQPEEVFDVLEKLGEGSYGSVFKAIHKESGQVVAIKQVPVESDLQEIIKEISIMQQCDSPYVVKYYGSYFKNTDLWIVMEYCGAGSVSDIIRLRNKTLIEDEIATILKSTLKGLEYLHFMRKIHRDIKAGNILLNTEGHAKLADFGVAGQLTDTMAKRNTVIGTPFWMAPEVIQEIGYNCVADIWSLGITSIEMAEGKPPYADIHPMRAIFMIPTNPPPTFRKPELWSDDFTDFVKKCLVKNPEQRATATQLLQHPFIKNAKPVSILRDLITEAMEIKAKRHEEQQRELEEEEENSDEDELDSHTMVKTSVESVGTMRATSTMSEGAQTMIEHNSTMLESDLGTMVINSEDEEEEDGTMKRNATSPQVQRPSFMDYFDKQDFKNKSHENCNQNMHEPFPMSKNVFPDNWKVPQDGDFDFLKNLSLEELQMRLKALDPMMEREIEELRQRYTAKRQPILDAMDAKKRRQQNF
The note with it: at 0.1 µM.

Test [10] concerns the target T2, Serine/threonine-protein kinase 3 (Homo sapiens). The following applies: at 1 µM.

Sequence of Misshapen-like kinase 1 (Homo sapiens) (Q8N4C8 whole entry, looked up): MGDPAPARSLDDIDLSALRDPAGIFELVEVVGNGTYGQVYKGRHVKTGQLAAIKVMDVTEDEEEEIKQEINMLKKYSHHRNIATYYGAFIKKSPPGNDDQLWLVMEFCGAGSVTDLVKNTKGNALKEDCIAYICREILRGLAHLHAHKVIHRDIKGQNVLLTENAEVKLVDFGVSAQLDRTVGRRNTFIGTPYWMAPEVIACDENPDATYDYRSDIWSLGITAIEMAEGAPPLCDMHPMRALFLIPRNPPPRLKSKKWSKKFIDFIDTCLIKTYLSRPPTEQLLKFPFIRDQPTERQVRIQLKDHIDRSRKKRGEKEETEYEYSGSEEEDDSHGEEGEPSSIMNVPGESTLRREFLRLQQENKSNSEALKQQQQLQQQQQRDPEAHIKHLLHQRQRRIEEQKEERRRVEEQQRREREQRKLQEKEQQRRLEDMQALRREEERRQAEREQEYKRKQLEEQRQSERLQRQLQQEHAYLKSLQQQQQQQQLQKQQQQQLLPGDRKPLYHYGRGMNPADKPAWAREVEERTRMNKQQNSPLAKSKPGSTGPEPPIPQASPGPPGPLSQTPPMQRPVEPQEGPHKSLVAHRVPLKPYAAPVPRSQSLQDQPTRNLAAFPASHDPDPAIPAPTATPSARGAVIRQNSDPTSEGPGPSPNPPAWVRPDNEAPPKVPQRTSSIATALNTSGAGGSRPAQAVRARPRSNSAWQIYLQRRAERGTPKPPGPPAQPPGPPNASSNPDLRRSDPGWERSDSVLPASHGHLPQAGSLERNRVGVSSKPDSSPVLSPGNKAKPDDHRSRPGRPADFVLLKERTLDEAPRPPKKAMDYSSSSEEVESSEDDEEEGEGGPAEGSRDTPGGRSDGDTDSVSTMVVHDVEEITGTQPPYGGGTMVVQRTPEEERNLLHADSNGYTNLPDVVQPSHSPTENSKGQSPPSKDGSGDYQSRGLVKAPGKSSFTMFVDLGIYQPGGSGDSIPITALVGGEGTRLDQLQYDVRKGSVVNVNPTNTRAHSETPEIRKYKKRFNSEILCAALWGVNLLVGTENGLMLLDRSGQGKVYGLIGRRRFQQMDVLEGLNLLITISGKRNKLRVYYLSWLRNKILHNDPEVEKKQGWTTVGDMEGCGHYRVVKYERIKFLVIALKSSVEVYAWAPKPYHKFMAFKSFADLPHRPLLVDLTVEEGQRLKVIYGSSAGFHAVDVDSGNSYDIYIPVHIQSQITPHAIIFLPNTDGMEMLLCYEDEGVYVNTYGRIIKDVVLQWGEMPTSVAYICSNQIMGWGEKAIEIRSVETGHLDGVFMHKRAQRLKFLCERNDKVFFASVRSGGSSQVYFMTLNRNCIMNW
Sequence of Dual specificity mitogen-activated protein kinase kinase 1 (Homo sapiens) (Q02750 whole entry): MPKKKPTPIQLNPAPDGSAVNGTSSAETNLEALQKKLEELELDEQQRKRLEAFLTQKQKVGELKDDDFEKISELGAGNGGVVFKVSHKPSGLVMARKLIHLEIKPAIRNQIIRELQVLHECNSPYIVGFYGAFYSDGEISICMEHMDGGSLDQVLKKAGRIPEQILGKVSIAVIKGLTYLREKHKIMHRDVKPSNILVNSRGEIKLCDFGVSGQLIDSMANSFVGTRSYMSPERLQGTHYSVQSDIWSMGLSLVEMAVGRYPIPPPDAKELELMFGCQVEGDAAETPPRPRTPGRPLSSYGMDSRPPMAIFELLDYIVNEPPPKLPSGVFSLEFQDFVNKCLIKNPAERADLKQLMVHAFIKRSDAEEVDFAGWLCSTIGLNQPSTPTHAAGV
Sequence of Mitogen-activated protein kinase kinase kinase kinase 4 (Homo sapiens) (O95819 2-1239 limits assumed): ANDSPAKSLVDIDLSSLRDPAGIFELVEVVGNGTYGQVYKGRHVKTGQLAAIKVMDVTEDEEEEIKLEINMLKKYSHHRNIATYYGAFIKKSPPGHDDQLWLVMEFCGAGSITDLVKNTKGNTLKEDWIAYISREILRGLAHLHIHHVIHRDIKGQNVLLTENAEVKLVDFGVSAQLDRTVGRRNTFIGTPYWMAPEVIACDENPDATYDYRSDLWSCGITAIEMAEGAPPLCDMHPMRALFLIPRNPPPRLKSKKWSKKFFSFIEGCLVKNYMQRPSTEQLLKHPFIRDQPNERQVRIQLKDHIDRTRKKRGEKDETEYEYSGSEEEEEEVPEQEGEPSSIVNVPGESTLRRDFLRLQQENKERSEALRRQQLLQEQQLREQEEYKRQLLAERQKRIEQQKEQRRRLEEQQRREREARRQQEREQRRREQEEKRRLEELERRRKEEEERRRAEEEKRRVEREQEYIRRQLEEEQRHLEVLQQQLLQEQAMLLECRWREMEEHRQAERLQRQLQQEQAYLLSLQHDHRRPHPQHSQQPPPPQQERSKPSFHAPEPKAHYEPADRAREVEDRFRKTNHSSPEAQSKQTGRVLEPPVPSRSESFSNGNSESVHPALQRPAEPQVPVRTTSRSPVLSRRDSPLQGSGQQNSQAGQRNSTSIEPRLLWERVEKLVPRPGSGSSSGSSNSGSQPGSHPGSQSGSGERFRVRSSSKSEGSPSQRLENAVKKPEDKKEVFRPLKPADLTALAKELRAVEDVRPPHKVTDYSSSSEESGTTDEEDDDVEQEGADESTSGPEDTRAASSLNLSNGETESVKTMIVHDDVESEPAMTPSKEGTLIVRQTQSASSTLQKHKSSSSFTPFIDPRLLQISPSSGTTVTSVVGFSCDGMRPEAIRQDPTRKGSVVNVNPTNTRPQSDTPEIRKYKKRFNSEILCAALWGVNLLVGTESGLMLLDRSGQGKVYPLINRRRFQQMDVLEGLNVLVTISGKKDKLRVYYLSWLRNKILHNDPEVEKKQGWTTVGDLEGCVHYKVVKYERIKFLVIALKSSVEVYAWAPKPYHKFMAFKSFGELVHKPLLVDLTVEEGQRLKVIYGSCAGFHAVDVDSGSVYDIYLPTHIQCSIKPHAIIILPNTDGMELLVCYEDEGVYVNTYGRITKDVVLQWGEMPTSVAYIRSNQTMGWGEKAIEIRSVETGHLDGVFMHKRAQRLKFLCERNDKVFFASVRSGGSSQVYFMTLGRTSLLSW

In the case of `CCc1nccc2c1nc(-c1nonc1N)n2CC`, the inhibition (commonly the drop in the measured response relative to a control, in per cent) was 6.31% in test [1]; 1.12% in test [2]; 1.54% in test [3]; 3.5% in test [4]; 3.84% in test [5]; -1.14% in test [6]. The inhibition in test [7] is -0.39%; in [8] it was -1.4%.
Consider `Clc1ccc(CNc2nccc(-c3cnn4ncccc34)n2)cc1`, for which the inhibition came to 16.3% in test [1]; 0.08% in test [2]; 2.12% in test [3]; 1.36% in test [4]; 10.7% in test [5]; 3.22% in test [6]. Further, the inhibition in test [7] is 5.84%; in test [9] it was 2.53%; in [10], 3.57%; in test [8], -0.31%.
With `Cc1ccc(NC(=O)c2ccoc2)cc1-c1ccc(C(=O)NCC2CC2)cc1`, the inhibition turned out to be 1.38% in [1]; 2.89% in test [2]; 2.27% in test [3]; 2.91% in [4]; 1.4% in test [5]; 4.29% in [6]. The inhibition in test [7] is 2.08%; in test [9], 4.78%; in test [10], 4.5%; in [8], -1.09%.
On to `C/C(Nc1ccc(S(N)(=O)=O)cc1)=C1/C(=O)Nc2ccccc21`, for which the inhibition in [1] is 88.3%; in [2] it was -1.13%; in test [3] it was 0.96%; in test [4], 34.1%; in [5], 85.3%; in test [6] it was 10.2%. The inhibition in [7] was 55.3%; in [9] it was 3.63%; in test [10], 42.3%; in test [8], -1.9%.
Turning to `NC(=O)c1cc(-c2ccncc2)cc(-c2ccccc2)c1N`, the inhibition turned out to be 32.3% in test [1]; 6.3% in test [2]; 5.89% in test [3]; 11.2% in test [4]; 26.1% in test [5]; 3.19% in [6]. Also, the inhibition in [7] is 6.8%; in test [9], 3.96%; in test [10] it was 3.58%; in test [8], -0.07%.
Turning to `C#Cc1cccc(Nc2ncnc3ccc(OCCCCNCCS(C)(=O)=O)cc23)c1`, the inhibition stood at 19.6% in test [1]; 6.88% in [2]; 4.96% in [3]; 9.17% in [4]; 17.6% in [5]; 4.35% in test [6]. The inhibition in test [7] was 7.8%; in test [9], 5.45%; in test [10], 7.49%; in test [8], -2.14%.
In the case of `CS(=O)(=O)CCNCc1cc(-c2cc3c(Nc4ccc(OCc5cccc(F)c5)c(Cl)c4)ncnc3s2)cs1`, the inhibition came to 10.3% in test [1]; 4.54% in test [2]; 5.74% in test [3]; 6.33% in [4]; 8.36% in test [5]; 4.99% in test [6]. Moreover, the inhibition was 6.28% in test [7], 6.59% in [9], 6.16% in test [10] and -2.65% in test [8].
As for `O=C(Nc1n[nH]c2nc(-c3ccc(O)cc3)c(Br)cc12)C1CC1`, the inhibition in test [1] was determined as 75.2%; in [2], 7.68%; in test [3], 8.1%; in test [4] it was 26.4%; in test [5] it was 67.7%; in test [6], 5.36%. The inhibition came to 10.2% in test [7], 6.31% in [9], 10.6% in test [10] and 4.96% in test [8].
As for `O=C(Nc1n[nH]c2cc(-c3ccccc3)ccc12)C1CC1`, the inhibition in test [1] turned out to be 74.2%; in test [2], 4.67%; in test [3], 3.62%; in test [4], 21.4%; in test [5] it was 64.5%; in test [6], 4.78%. Besides, the inhibition in test [7] was 6.38%; in test [9], 5.18%; in test [10], 6.35%; in [8], -2.61%.
For the compound `Fc1ccc(-c2ncn(C3CCNCC3)c2-c2ccnc(Oc3ccc4c(c3)OCO4)n2)cc1`, the inhibition turned out to be 7.72% in test [1]; 4.99% in test [2]; 8.82% in test [3]; 5.95% in test [4]; 12% in test [5]; 4.76% in test [6]. In addition, the inhibition was 8.51% in test [7], 6.72% in test [9], 10.8% in [10] and -1.94% in test [8].
With `COc1cc(Nc2ncc3c(C)nc(-c4cccc(Oc5ccccc5)c4)n3n2)cc(OC)c1OC`, the inhibition in [1] was found to be 5.36%; in [2], 2.88%; in test [3], 9.12%; in test [4] it was 1.96%; in test [5] it was 2.84%; in [6], 5.41%. Moreover, the inhibition in test [7] was 6.48%; in test [9], 5.14%; in test [10], 4.82%; in [8], -0.33%.
As for `COc1cc(Nc2ncc(-c3ccccc3)o2)cc(OC)c1OC`, the inhibition is 26.4% in test [1]; -0.87% in test [2]; 0.69% in test [3]; 0.26% in [4]; 17.3% in test [5]; -2.33% in test [6]. For the same compound, the inhibition in test [7] was 0%; in test [9], -4.02%; in test [10], -1.87%; in test [8] it was -0.19%.
On to `COc1cc2ncn(-c3cc(OCc4ccccc4C(F)(F)F)c(C(C)=O)s3)c2cc1OC`, for which the inhibition in test [1] turned out to be 8.16%; in test [2], 3.88%; in test [3], 3.7%; in test [4], 5%; in test [5], 8.55%; in test [6], 3.51%. In addition, the inhibition in [7] was 3.86%; in test [9], 3.42%; in test [10], 7.42%; in test [8], -0.47%.
Turning to `FC(F)(F)c1cccc(Nc2nccc(-c3cnn4nc(-c5ccccc5)ccc34)n2)c1`, the inhibition in [1] was 3.3%; in test [2] it was 2.8%; in test [3], 3.14%; in test [4] it was 3.38%; in test [5] it was 3.06%; in [6], 1.12%. The inhibition in test [7] was 3.6%; in test [9] it was 3.94%; in [10], 3.81%; in test [8], 0.42%.
`COc1ccc(C2=C(N3CCc4ccccc43)C(=O)NC2=O)cc1`: the inhibition came out at 12.6% in [1]; 5.11% in [2]; 4.03% in [3]; 7.89% in test [4]; 11% in test [5]; 7.03% in test [6]. Moreover, the inhibition was 7.64% in test [7], 6.94% in test [9], 6.17% in test [10] and -0.57% in [8].
Consider `CCC(=O)Nc1ccc(C)c(-c2ccc(C(=O)NCC3CC3)cc2)c1`, for which the inhibition in test [1] was 5.43%; in [2], 3.72%; in test [3], 2.87%; in test [4], 7.03%; in test [5] it was 5.64%; in test [6], 2.76%. Besides, the inhibition in test [7] was 3.12%; in test [9], 3.02%; in test [10], 2.84%; in [8], -1.82%.
Consider `COc1cc(C)c(N(C)C(=O)CN(C)C)cc1Nc1nc(Nc2cccc(F)c2C(N)=O)c2cc[nH]c2n1`, for which the inhibition in test [1] worked out at 4.77%; in [2] it was 2.7%; in [3], 4.56%; in [4], 2.85%; in test [5], 1.74%; in test [6], 4.57%. Moreover, the inhibition was 4.81% in test [7], 5.2% in test [9], 4.32% in test [10] and -0.43% in test [8].
